SW480 rerep – DNA re-replication induction in SW480 cells | SW480 DNA re-replication, Hoechst DNA content imaging, 48 h | Potency, µM (highest dose often 46.1 µM), inactives show at the highest dose re-replication activation, most hits filed as activators | 340,000 compounds, 1.8% hits | AID 624297; also: potency is read from the fitted curve at half-maximal effect; % of control where 0% means no effect; nearly all actives have a fitted effect of over 55% in size
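DNA re-replication was detected as more nuclei of elevated Hoechst intensity after 48 hr exposure to compound (23 nL pinned per well of 250 cells).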
uPA generation – inhibitors of cell surface uPA generation; AID 540303; cell surface uPA generation assay, qHTS; 330,000 compounds, 0.31% hits; Potency, µM (doses to about 38.3 µM), without a hit: at the highest dose activity change, negative = inhibition, most hits filed as inhibitors; active = well fitted inhibition curve with a large enough effect; inconclusive = small, poorly fitted or top-dose-only effect; inactive = no such curve, though single readings can be large or run the other way; tested in mouse RAW 264.7 cells; also: potency is read from the fitted curve at half-maximal effect; % is scaled to controls: 0 for no effect and ±100 for the full control effect; nearly all actives have a fitted effect of over 55% in size
Giardia kill – Giardia lamblia killing; 340,000 compounds, 0.15% hits; activity change, % at 7.66 µM, hits read low; AID 540267; Giardia lamblia trophozoite viability; in the data active = activity change below about -80%; inconclusive = between about -30% and that limit;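 also: parasites exposed to compound for two days anaerobically before the ATP read; % is scaled to controls: 0 for no effect and ±100 for the full control effect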
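Giardia lamblia trophozoites (100 cells/well) were incubated with compounds for 48 h at 37 deg C under anaerobic conditions. Viability was read as ATP content by one-step luminescence after 15-30 min at room temperature.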
MCF10A rerep – inducers of DNA re-replication in MCF 10A breast cells; MCF 10A DNA re-replication, Hoechst nuclear intensity, 48 h; Potency, µM (series often up to 46.1 µM), for the others: at the top dose activity, positive = re-replication, actives largely listed as activators; 350,000 compounds, 2.9% hits; AID 624296; also: potency is read from the fitted curve at half-maximal effect; % of control where 0% means no effect; nearly all actives have a fitted effect of over 50% in size
Starred values were filed as active, the others as inactive; ? = inconclusive; . = no result shown; [ ] = remark or other dose. Most compounds without a hit are left out; they make up all but 4.3% or so of the library. Unless noted, calls follow the shape of the dose curve; as a rule, active = well fitted activation curve with a large enough effect; inconclusive = small, poorly fitted or top-dose-only effect; inactive = no such curve, though single readings can be large or run the other way.

SMILES	SW480 rerep	uPA generation	Giardia kill	MCF10A rerep
O=C(CSc1c2c(nc3ccc(Cl)cc13)CCCC2)NCCCN1CCOCC1	?	8.9µM*	0	?
CCN1CCc2c(sc(NC(=O)c3ccc(C(=O)c4ccccc4)cc3)c2C(N)=O)C1	3%	1%	6	?
CCOC(=O)c1c(NC(=O)COc2ccccc2C#N)sc2c1CC(C)(C)NC2(C)C	18µM*	32%	17	?
O=C(Nc1cc(F)cc(F)c1)c1ccc(NCCc2ccccc2)c([N+](=O)[O-])c1	-10%	-2%	-8	17%
O=C(c1cc(NC(=O)C23CC4CC(CC(C4)C2)C3)cc(NC(=O)C23CC4CC(CC(C4)C2)C3)c1)N1CCCCC1	13µM*	1%	5	13%
CCCCCN(C(=O)CCC(=O)OC(C)C(=O)c1ccc(CC)cc1)c1c(N)n(CCCC)c(=O)[nH]c1=O (configuration not stated)	-4%	-6%	2	4%
Cc1ccc(-c2nn(-c3ccccc3)cc2C=C2C(=O)CC(C)(C)CC2=O)cc1	-8%[9.22 µM]	-2%	-6	?
CCCC(=O)Nc1sc(C(=O)Nc2cccc(N)c2)c(C)c1C(=O)OC	-1%	-6%	-7	18%
COc1cc(/C=C(/C#N)C(=O)NCCc2c[nH]c3ccccc23)ccc1OCc1ccccc1F	3.3µM*	.	7	5.2µM*
COc1cccc(CN2CC34CCC(CC3S2(=O)=O)O4)c1 (configuration not stated)	.	.	13	.
CCCC[C@H]1CCCO[C@@](C(=O)NCCN2CCOCC2)(C(F)(F)F)C1	.	.	-2	.
CCN(CC(=O)Nc1ccc(NC(C)=O)cc1)C(=O)C1CCN(C(=O)c2ccccc2C)CC1	3.7µM*	5%	-15	20%
COc1ccc(S(=O)(=O)Nc2cc(SCC(=O)O)c(O)c3ccccc23)cc1	?	11µM*	-8	-11%
COc1ccc(-c2nnn3c2nc(NCc2ccccc2)c2ccccc23)cc1	?	10%	-5	1.6µM*
N#CC(=C(O)COC(=O)CCCNC(=O)c1ccc(Cl)cc1)c1nc2ccccc2[nH]1	?	2%	-9	?
S=C(NCc1ccncc1)Nc1cccc(Cl)c1	-5%	-1%	11	-1%
COc1ccc2c(c1)[C@H]1[C@H](CO2)[C@H](c2ccccc2)[C@]2(C)C(=O)Nc3cc(Cl)ccc3C(=O)N12	?	?	-12	16µM*
Cc1cccc(C)c1OCC(=O)N=Nc1c(O)[nH]c2ccc(Br)cc12	?	.	-6	21µM*
Nc1c(C(=O)c2ccccc2)sc2snc(SCC(=O)c3ccccc3)c12	29%	-2%	14	16µM*
Cc1nn(Cc2ccccc2)c(C)c1C(=O)OCC(=O)c1cc(C)n(CC(F)(F)F)c1C	4%	0%	-9	13µM*
Cc1ccc(C(=O)NCC(=O)O)o1	-12%	6%	-8	14%
CCCN(CC(=O)Nc1ccccc1OC)C(=O)c1ccc2[nH]c3c(c2c1)CC(C)CC3 (configuration not stated)	11%	-6%	32	?
Cc1ccc2nsnc2c1NS(=O)(=O)c1c(C)ccc2nsnc12	1%	2%	6	0%
CCc1cccc(CC)c1NC(=O)/C(C#N)=C/c1ccccc1C(F)(F)F	-80%	-13%	-12	12µM*
N#CC1C(=N)Cc2ccccc2-c2ccccc21 (configuration not stated)	16µM*	-12%	-8	?
SMILES	SW480 rerep	uPA generation	Giardia kill	MCF10A rerep
CCNc1nc2cccnc2s1	-2%	-3%	-22	0%
COC(=O)c1c(-c2ccsc2)sc2ccc(-c3cc(OC)c(OC)c(OC)c3)cc12	-19%[9.22 µM]	6%	-20	1%
N#Cc1c(-c2ccccc2)cc(C2CC2)nc1SCC(=O)c1cccs1	9.2µM*	8%	14	17%
COc1cccc2sc(N3CCN(C(=O)c4ccc([N+](=O)[O-])o4)CC3)nc12	?	-10%	-87*	23µM*
O=C(Nc1c2ccccc2nc2ccccc12)C(Cl)(Cl)Cl	?	-7%	3	13µM*
CCOc1ccc(Nc2c3ccccc3nc3ccccc23)cc1	4.6µM*	-17%	0	3.3µM*
Cc1ccc(S(=O)(=O)Nc2ccc(S(=O)(=O)Nc3nccs3)cc2)cc1C	-1%	4%	-4	-43%
Nc1c2c(nc3ccccc13)N(C1CCCCC1)CC2	?	0%	-2	13µM*
CCNc1ccc(Br)cc(C(=O)/C=C/c2c(Cl)cccc2Cl)c1=O	?	-13%	4	23µM*
CCOc1ccc(C(C)NC(=O)Cc2ccccc2)cc1OCC (configuration not stated)	15µM*	4%	2	-6%
O=C(CN1CCc2ccccc2C1)Nc1ccccc1N1CCCCCC1	?	.	9	13µM*
O=[N+]([O-])c1cc(S(=O)(=O)N2CCCCCC2)ccc1Cl	22%	5%	-12	16µM*
NNC(=O)CSc1cccc2cccnc12	-150%	-4%	14	-42%
O=C(COc1ccc2ccccc2c1Br)NC(=S)Nc1cccc(CO)c1	2.9µM*	-2%	-13	?
Cc1ccccc1OCC(=O)Nc1ccc2c(c1)OCCO2	1%	-1%	0	0%
Nc1ccccc1C(=O)/C=C/c1ccc2c(c1)OCO2	18µM*	-28%	13	?
Cc1ccccc1-c1nnc(SCC(=O)N(C)C2CCS(=O)(=O)C2)n1C (configuration not stated)	-14%	17%	-28	-2%
Oc1ccccc1N=Cc1c(O)ccc2oc3c(c12)CCCC3	2%	4.5µM*	14	?
COc1ccc2[nH]c(-c3cccc(F)c3)cc(=O)c2c1	0.73µM*	0.35µM*	-9	1.3µM*
COc1ccc2[nH]c(=O)c(CN(Cc3nnnn3Cc3ccco3)C3CCCCC3)cc2c1	?	2%	0	30%
CCn1c2ccccc2c2nnc(SC3CCOC3=O)nc21 (configuration not stated)	.	.	6	.
Oc1ccc(Br)cc1-c1cc(-c2ccc(Cl)cc2)n[nH]1	15µM*	1%	0	15µM*
NC(=S)N/N=C/c1ccccc1O	-9%	8%	-2	-3%
